Data on 46 sequences can be found in the supplement of paper PMC3545927.

The list shows a part of the results. The true hit rate is not given.

The test deals with furin, P09958. The test is described as follows: furin cleavage Z-score vs untreated control; higher = more cleavage, active = 3.5 or more, inactive = 1 or less, 8 variable residues between constant flanks. The gist of the method: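 Magnetic beads held 8-mer peptides by the N-terminus, each fused to a cDNA oligonucleotide, and purified furin was added for 7.5, 15 or 30 min. Released DNA was sequenced after PCR adapter tagging. The cleavage Z-score is the log count relative to furin-free reactions, lowess-adjusted and divided by median absolute deviation.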
Chain of furin, P09958 (P09958 whole entry, the tested form may be a part): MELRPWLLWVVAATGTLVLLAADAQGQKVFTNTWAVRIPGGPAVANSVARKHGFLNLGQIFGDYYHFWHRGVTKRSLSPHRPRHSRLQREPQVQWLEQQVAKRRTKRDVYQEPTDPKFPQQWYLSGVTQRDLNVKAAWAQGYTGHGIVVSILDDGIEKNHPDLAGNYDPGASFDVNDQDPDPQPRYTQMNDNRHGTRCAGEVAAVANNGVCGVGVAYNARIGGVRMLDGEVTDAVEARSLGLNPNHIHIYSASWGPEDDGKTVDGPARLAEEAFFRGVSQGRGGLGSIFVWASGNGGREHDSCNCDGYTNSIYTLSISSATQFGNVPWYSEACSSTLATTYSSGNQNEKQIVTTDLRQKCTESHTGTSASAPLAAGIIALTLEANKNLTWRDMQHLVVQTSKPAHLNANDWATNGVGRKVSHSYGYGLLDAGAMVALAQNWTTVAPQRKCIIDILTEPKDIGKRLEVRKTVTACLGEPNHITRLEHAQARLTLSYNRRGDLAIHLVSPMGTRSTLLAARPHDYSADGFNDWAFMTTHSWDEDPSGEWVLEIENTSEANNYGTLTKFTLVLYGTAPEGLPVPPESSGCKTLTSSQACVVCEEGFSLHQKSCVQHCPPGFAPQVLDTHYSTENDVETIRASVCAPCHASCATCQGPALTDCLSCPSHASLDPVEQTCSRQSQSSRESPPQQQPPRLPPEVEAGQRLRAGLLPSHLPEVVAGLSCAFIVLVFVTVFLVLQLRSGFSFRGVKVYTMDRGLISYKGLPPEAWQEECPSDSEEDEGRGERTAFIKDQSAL
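Further: purified furin at 1:10 enzyme:substrate in 50 mM HEPES pH 7.5.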

For the sequence CAVPCCSMSYAGNASASA [HC2019], the “furin cleavage Z-score” value is -0.257 (inactive) (7.5 min), 0.638 (inactive) (15 min) and 1.91 (30 min).

As to CAEQTTPCSGAGNASASA [HC1982], the “furin cleavage Z-score” value is -1.3 (inactive) (7.5 min), -0.293 (inactive) (15 min) and 0.257 (inactive) (30 min).

On to CASPLLLTTTAGNASASA [HC492], for which the “furin cleavage Z-score” value is -0.516 (inactive) (7.5 min), -0.474 (inactive) (15 min) and -1.67 (inactive) (30 min).

For CAESVVCCSMAGNASASA [HC2137], the “furin cleavage Z-score” value (7.5 min) was -0.35 (inactive), the “furin cleavage Z-score” value (15 min) is -0.242 (inactive) and the “furin cleavage Z-score” value (30 min) was -0.275 (inactive).

With CAEEEVPCHRAGNASASA [HC2452], the “furin cleavage Z-score” value (7.5 min) is -0.0801 (inactive), the “furin cleavage Z-score” value (15 min) was -0.749 (inactive) and the “furin cleavage Z-score” value (30 min) was -0.159 (inactive).

For CADAVILLMCAGNASASA [HC596], the “furin cleavage Z-score” value by setting is: (7.5 min) -0.491 (inactive); (15 min) 1.35; (30 min) 0.744 (inactive).

Consider CAREKRLLYSAGNASASA [FS-3218], for which the “furin cleavage Z-score” value (7.5 min) was -0.25 (inactive), the “furin cleavage Z-score” value (15 min) is 0.302 (inactive) and the “furin cleavage Z-score” value (30 min) is -0.105 (inactive).

CAREKRSEYSAGNASASA [FS-1852]: the “furin cleavage Z-score” value is, setting by setting: (7.5 min) 3.09; (15 min) 3.81 (active); (30 min) 3.2.

As to CALLCRHKRKAGNASASA [FS-1359], the “furin cleavage Z-score” value (7.5 min) was 7.93 (active), the “furin cleavage Z-score” value (15 min) is 9.24 (active) and the “furin cleavage Z-score” value (30 min) was 8.25 (active).

For CARGPRGKGKAGNASASA [FS-1893], the “furin cleavage Z-score” value is -0.459 (inactive) (7.5 min), -0.333 (inactive) (15 min) and -2.1 (inactive) (30 min).

With CAIEFRHKRKAGNASASA [FS-1535], the “furin cleavage Z-score” value reads like this: (7.5 min) -1.35 (inactive); (15 min) 1.39; (30 min) 3.89 (active).

In the case of CATIMAKNEVAGNASASA [HC1439], the “furin cleavage Z-score” value reads like this: (7.5 min) 1.57; (15 min) 1.43; (30 min) 0.513 (inactive).

In the case of CAMGGNITRVAGNASASA [HC1279], the “furin cleavage Z-score” value was -0.69 (inactive) (7.5 min), 2.32 (15 min) and 0.434 (inactive) (30 min).

Consider CAEVVASTWVAGNASASA [HC121], for which the “furin cleavage Z-score” value (7.5 min) stood at 1.23, the “furin cleavage Z-score” value (15 min) was 1.63 and the “furin cleavage Z-score” value (30 min) was -0.233 (inactive).

For the sequence CAYGGRNRRVAGNASASA [FS-151], the “furin cleavage Z-score” value is, setting by setting: (7.5 min) 2; (15 min) 3.67 (active); (30 min) 4.5 (active).

For the sequence CAKFHRNRRVAGNASASA [FS-38], the “furin cleavage Z-score” value was 1.89 (7.5 min), 4.04 (active) (15 min) and 2.3 (30 min).

Take CAVPCVREGNAGNASASA [HC274]: the “furin cleavage Z-score” value (7.5 min) was -0.737 (inactive), the “furin cleavage Z-score” value (15 min) is -0.519 (inactive) and the “furin cleavage Z-score” value (30 min) is -1.84 (inactive).

As to CARLRRMNGNAGNASASA [FS-2994], the “furin cleavage Z-score” value runs as follows: (7.5 min) -0.28 (inactive); (15 min) -1.18 (inactive); (30 min) -0.557 (inactive).

Consider CARLPRDCTRAGNASASA [FS-1742], for which the “furin cleavage Z-score” value runs as follows: (7.5 min) 5.34 (active); (15 min) 4.96 (active); (30 min) 5.25 (active).

For CAGVNYATGNAGNASASA [HC241], the “furin cleavage Z-score” value is 1.48 (7.5 min), 0.396 (inactive) (15 min) and -0.36 (inactive) (30 min).

In the case of CARLPRATGNAGNASASA [FS-2571], the “furin cleavage Z-score” value reads like this: (7.5 min) 5 (active); (15 min) 5.67 (active); (30 min) 4.58 (active).

Take CAWREVPCHRAGNASASA [HC2428]: the “furin cleavage Z-score” value is, setting by setting: (7.5 min) 0.368 (inactive); (15 min) 0.114 (inactive); (30 min) 0.301 (inactive).

For CARLARTCGRAGNASASA [FS-2985], the “furin cleavage Z-score” value by setting is: (7.5 min) -1.25 (inactive); (15 min) 0.197 (inactive); (30 min) -0.432 (inactive).

In the case of CAVVCCCMSYAGNASASA [HC114], the “furin cleavage Z-score” value was -0.592 (inactive) (7.5 min), -1.78 (inactive) (15 min) and -0.879 (inactive) (30 min).

Take CAENLPYLVAAGNASASA [HC951]: the “furin cleavage Z-score” value was 0.645 (inactive) (7.5 min), -0.626 (inactive) (15 min) and -0.719 (inactive) (30 min).

As to CARKRRGYSEAGNASASA [FS-2566], the “furin cleavage Z-score” value (7.5 min) came to 2.94, the “furin cleavage Z-score” value (15 min) is 5.38 (active) and the “furin cleavage Z-score” value (30 min) is 4.72 (active).

Regarding CARKRRMQEEAGNASASA [FS-2349], the “furin cleavage Z-score” value reads like this: (7.5 min) 1.31; (15 min) 4.08 (active); (30 min) 2.78.

As for CARKNRSRIPAGNASASA [FS-1732], the “furin cleavage Z-score” value runs as follows: (7.5 min) 0.169 (inactive); (15 min) -0.807 (inactive); (30 min) 1.17.

With CARKRRAAIPAGNASASA [FS-2970], the “furin cleavage Z-score” value (7.5 min) was 8.75 (active), the “furin cleavage Z-score” value (15 min) is 10.1 (active) and the “furin cleavage Z-score” value (30 min) is 9.65 (active).

As for CARKRKKKEEAGNASASA [FS-2697], the “furin cleavage Z-score” value is, setting by setting: (7.5 min) 0.247 (inactive); (15 min) -0.542 (inactive); (30 min) 0.0983 (inactive).

For the sequence CARKRRHHKEAGNASASA [FS-2699], the “furin cleavage Z-score” value reads like this: (7.5 min) 2.57; (15 min) 3.84 (active); (30 min) 4.3 (active).

For CAITTGSPITAGNASASA [HC803], the “furin cleavage Z-score” value by setting is: (7.5 min) -2.76 (inactive); (15 min) 0.166 (inactive); (30 min) -2.04 (inactive).

In the case of CAHGVRVLEDAGNASASA [HC237], the “furin cleavage Z-score” value is, setting by setting: (7.5 min) -1.85 (inactive); (15 min) 0.0719 (inactive); (30 min) -1.67 (inactive).

Consider CATLPCSGSWAGNASASA [HC1845], for which the “furin cleavage Z-score” value is, setting by setting: (7.5 min) -0.596 (inactive); (15 min) -0.261 (inactive); (30 min) -1.28 (inactive).

For the sequence CAAFASRGNHAGNASASA [HC1121], the “furin cleavage Z-score” value (7.5 min) is -0.112 (inactive), the “furin cleavage Z-score” value (15 min) is -1.64 (inactive) and the “furin cleavage Z-score” value (30 min) was -2.06 (inactive).

Turning to CARKRRHAKPAGNASASA [FS-1906], the “furin cleavage Z-score” value by setting is: (7.5 min) 10.5 (active); (15 min) 11.1 (active); (30 min) 8.48 (active).

Regarding CARGNHVSPTAGNASASA [HC1123], the “furin cleavage Z-score” value was 1.1 (7.5 min), 1.54 (15 min) and 0.545 (inactive) (30 min).

Take CAEVPCHRPKAGNASASA [HC2414]: the “furin cleavage Z-score” value reads like this: (7.5 min) -1.63 (inactive); (15 min) 0.536 (inactive); (30 min) -0.415 (inactive).

For the sequence CAVVCCSMQYAGNASASA [HC2082], the “furin cleavage Z-score” value is 1.92 (7.5 min), 0.703 (inactive) (15 min) and 0.648 (inactive) (30 min).

On to CAGGAYDIIIAGNASASA [HC814], for which the “furin cleavage Z-score” value (7.5 min) is -2.09 (inactive), the “furin cleavage Z-score” value (15 min) is -0.697 (inactive) and the “furin cleavage Z-score” value (30 min) was -1.96 (inactive).

Regarding CAHHQRRRRAAGNASASA [FS-907], the “furin cleavage Z-score” value is 7.96 (active) (7.5 min), 6.66 (active) (15 min) and 6.29 (active) (30 min).

As for CAGAQRRRRAAGNASASA [FS-1524], the “furin cleavage Z-score” value is 6.18 (active) (7.5 min), 4.18 (active) (15 min) and 4.18 (active) (30 min).

With CAGAGAGAGAAGNASASA [NE4], the “furin cleavage Z-score” value by setting is: (7.5 min) -0.934 (inactive); (15 min) -0.739 (inactive); (30 min) -0.847 (inactive).

On to CAGERRRRRAAGNASASA [FS-996], for which the “furin cleavage Z-score” value by setting is: (7.5 min) 8.97 (active); (15 min) 8.15 (active); (30 min) 6.93 (active).

Turning to CAPAPPRRRAAGNASASA [FS-1041], the “furin cleavage Z-score” value is -0.128 (inactive) (7.5 min), 0.595 (inactive) (15 min) and -0.381 (inactive) (30 min).

Regarding CAGERGFFYTAGNASASA [EK5], the “furin cleavage Z-score” value is, setting by setting: (7.5 min) -1.92 (inactive); (15 min) -1.21 (inactive); (30 min) -0.932 (inactive).
